From the supplement of paper PMC8728848
The entries come from a sample that favours the strongest signals as a whole.

Experiments:
Test in all cases: glycan array binding signal (z-score within array); higher = stronger binding
Details in all cases: glycan notation: IUPAC condensed, linker removed
[1] = biological target: Fuc(a1-2)Gal
Outline: (§1)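 The binding signal is a Z-score computed within each array and averaged over linkers. Arrays of the same protein sequence at different concentrations or buffers were also averaged together. Data originate from 3228 arrays in the Consortium for Functional Glycomics database, kept only where the protein sequence was available.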

[2] = biological target: Fuc(a1-2)Gal(b1-4)GlcNAc(b1-6)GalNAc
Outline: as §1

[3] = biological target: Fuc(a1-2)Gal3S(b1-4)GlcNAc
Outline: as §1

[4] = biological target: Fuc(a1-2)Gal6S(b1-3)GlcNAc
Outline: as §1

[5] = biological target: Fuc(a1-2)[Gal(a1-3)]Gal(b1-3)GlcNAc(b1-3)GalNAc
Outline: as §1

[6] = biological target: Fuc(a1-2)[Gal(a1-3)]Gal(b1-3)GlcNAc(b1-6)GalNAc
Outline: as §1

[7] = biological target: Fuc(a1-2)[Gal(a1-3)]Gal(b1-4)[Fuc(a1-3)]Glc
Outline: as §1

[8] = biological target: Fuc(a1-2)[Gal(a1-4)]Gal(b1-4)GlcNAc
Outline: as §1

[9] = biological target: Fuc(a1-2)[GalNAc(a1-3)]Gal(b1-3)GalNAc(a1-3)[Fuc(a1-2)]Gal(b1-4)GlcNAc
Outline: as §1

[10] = biological target: Fuc(a1-2)[GalNAc(a1-3)]Gal(b1-3)GlcNAc(b1-2)Man(a1-3)[Fuc(a1-2)[GalNAc(a1-3)]Gal(b1-3)GlcNAc(b1-2)Man(a1-6)]Man(b1-4)GlcNAc(b1-4)GlcNAc
Outline: as §1

[11] = biological target: Fuc(a1-2)[GalNAc(a1-3)]Gal(b1-4)GlcNAc(b1-2)Man
Outline: as §1

[12] = biological target: Fuc(a1-2)[GalNAc(a1-3)]Gal(b1-4)GlcNAc(b1-3)Gal(b1-4)GlcNAc(b1-3)Gal(b1-4)GlcNAc
Outline: as §1

[13] = biological target: Fuc(a1-2)[GalNAc(a1-4)]Gal(b1-4)GlcNAc
Outline: as §1

[14] = biological target: Fuc(a1-3)[Gal(b1-4)]GlcNAc(b1-2)Man(a1-3)[Fuc(a1-3)[Gal(b1-4)]GlcNAc(b1-2)Man(a1-6)]Man(b1-4)GlcNAc(b1-4)[Fuc(a1-6)]GlcNAc
Outline: as §1

[15] = biological target: Fuc(a1-3)[Gal(b1-4)]GlcNAc(b1-3)GalNAc
Outline: as §1

[16] = biological target: Gal(a1-3)Gal(b1-3)GlcNAc(b1-6)GalNAc
Outline: as §1

[17] = biological target: Gal(a1-3)Gal(b1-3)[Fuc(a1-4)]GlcNAc(b1-2)Man(a1-3)[Gal(a1-3)Gal(b1-3)[Fuc(a1-4)]GlcNAc(b1-2)Man(a1-6)]Man(b1-4)GlcNAc(b1-4)GlcNAc
Outline: as §1

[18] = biological target: Gal(a1-3)Gal(b1-4)Glc
Outline: as §1

[19] = biological target: Gal(a1-3)Gal(b1-4)GlcNAc(b1-3)GalNAc
Outline: as §1

[20] = biological target: Gal(b1-3)GlcNAc(b1-3)Gal(b1-4)GlcNAc(b1-2)[Gal(b1-3)GlcNAc(b1-3)Gal(b1-4)GlcNAc(b1-6)]Man(a1-6)[Gal(b1-3)GlcNAc(b1-3)Gal(b1-4)GlcNAc(b1-2)Man(a1-3)]Man(b1-4)GlcNAc(b1-4)[Fuc(a1-6)]GlcNAc
Outline: as §1

[21] = biological target: Gal(b1-4)GlcNAc(b1-2)Man(a1-3)[Gal(b1-4)GlcNAc(b1-2)Man(a1-6)]Man(b1-4)GlcNAc(b1-4)GlcNAc
Outline: as §1

[22] = biological target: Gal(b1-4)GlcNAc(b1-2)[Gal(b1-4)GlcNAc(b1-4)]Man(a1-3)[Gal(b1-4)GlcNAc(b1-2)[Gal(b1-4)GlcNAc(b1-6)]Man(a1-6)]Man(b1-4)GlcNAc(b1-4)GlcNAc
Outline: as §1

[23] = biological target: Gal(b1-4)GlcNAc(b1-2)[Gal(b1-4)GlcNAc(b1-6)]Man(a1-6)[Gal(b1-4)GlcNAc(b1-2)Man(a1-3)]Man(b1-4)GlcNAc(b1-4)[Fuc(a1-6)]GlcNAc
Outline: as §1

[24] = biological target: Gal(b1-4)GlcNAc(b1-3)Gal(b1-4)GlcNAc(b1-2)[Gal(b1-4)GlcNAc(b1-3)Gal(b1-4)GlcNAc(b1-6)]Man(a1-6)[Gal(b1-4)GlcNAc(b1-3)Gal(b1-4)GlcNAc(b1-2)Man(a1-3)]Man(b1-4)GlcNAc(b1-4)GlcNAc
Outline: as §1

[25] = biological target: Gal3S(b1-3)[Fuc(a1-4)]GlcNAc
Outline: as §1

[26] = biological target: GalNAc(a1-3)GalNAc
Outline: as §1

[27] = biological target: GalNAc(a1-3)GalNAc(b1-3)Gal(a1-4)Gal(b1-4)GlcNAc
Outline: as §1

[28] = biological target: GalNAc(b1-3)Gal(a1-6)Gal(b1-4)Glc
Outline: as §1

[29] = biological target: GalNAc(b1-4)GlcNAc(b1-2)Man
Outline: as §1

[30] = biological target: GalNAc3S(b1-4)[Fuc(a1-3)]GlcNAc
Outline: as §1

[31] = biological target: GalNAc4S6S(b1-4)GlcNAc
Outline: as §1

[32] = biological target: GlcNAc(a1-4)Gal(b1-4)GlcNAc(b1-3)Gal(b1-4)Glc
Outline: as §1

[33] = biological target: GlcNAc(a1-4)Gal(b1-4)GlcNAc(b1-3)Gal(b1-4)[Fuc(a1-3)]GlcNAc(b1-3)Gal(b1-4)[Fuc(a1-3)]GlcNAc
Outline: as §1

[34] = biological target: GlcNAc(a1-6)Gal(b1-4)GlcNAc
Outline: as §1

[35] = biological target: GlcNAc(b1-3)Fuc
Outline: as §1

[36] = biological target: Kdn(a2-3)Gal(b1-4)[Fuc(a1-3)]GlcNAc
Outline: as §1

[37] = biological target: Man(a1-2)Man(a1-6)[Man(a1-3)]Man(a1-6)[Man(a1-2)Man(a1-2)Man(a1-3)]Man
Outline: as §1

[38] = biological target: Neu5Ac(a2-3)Gal
Outline: as §1

[39] = biological target: Neu5Ac(a2-3)Gal(b1-4)GlcNAc
Outline: as §1

[40] = biological target: Neu5Ac(a2-3)Gal(b1-4)GlcNAc(b1-3)Gal(b1-4)GlcNAc(b1-3)[Neu5Ac(a2-3)Gal(b1-4)GlcNAc(b1-3)Gal(b1-4)GlcNAc(b1-6)]GalNAc
Outline: as §1

[41] = biological target: Neu5Ac(a2-3)Gal(b1-4)GlcNAc(b1-3)[Neu5Ac(a2-3)Gal(b1-4)GlcNAc(b1-6)]GalNAc
Outline: as §1

[42] = biological target: Neu5Ac(a2-3)Gal(b1-4)GlcNAc6S
Outline: as §1

[43] = biological target: Neu5Ac(a2-3)Gal6S(b1-4)GlcNAc
Outline: as §1

[44] = biological target: Neu5Ac(a2-3)[GalNAc(b1-4)]Gal(b1-4)Glc
Outline: as §1

[45] = biological target: Neu5Ac(a2-3)[GalNAc(b1-4)]Gal(b1-4)GlcNAc(b1-3)GalNAc
Outline: as §1

[46] = biological target: Neu5Ac(a2-6)Gal(b1-4)GlcNAc(b1-2)Man(a1-3)[Neu5Ac(a2-3)Gal(b1-4)GlcNAc(b1-2)Man(a1-6)]Man(b1-4)GlcNAc(b1-4)GlcNAc
Outline: as §1

[47] = biological target: Neu5Ac(a2-6)Gal(b1-4)GlcNAc(b1-2)Man(a1-6)[GlcNAc(b1-2)Man(a1-3)]Man(b1-4)GlcNAc(b1-4)GlcNAc
Outline: as §1

[48] = biological target: Neu5Ac(a2-8)Neu5Ac(a2-3)[Gal(b1-3)GalNAc(b1-4)]Gal(b1-4)Glc
Outline: as §1

[49] = biological target: Neu5Ac(a2-8)Neu5Ac(a2-8)Neu5Ac(a2-8)Neu5Ac(a2-3)[GalNAc(b1-4)]Gal(b1-4)Glc
Outline: as §1

[50] = biological target: Neu5Gc(a2-6)Gal(b1-4)GlcNAc
Outline: as §1

[51] = biological target: Neu5Gc(a2-6)GalNAc
Outline: as §1

B1: Cohesin-hDC-ASGPR (Homo sapiens) (protein)
chain: LDDLDAVRIKVDTVNAKPGDTVRIPVRFSGIPSKGIANCDFVYSYDPNVLEIIEIEPGDIIVDPNPDKSFDTAVYPDRKIIVFLFAEDSGTGAYAITKDGVFATIVAKVKEGAPNGLSVIKFVEVGGFANNDLVEQKTQFFDGGANVGDTTEPATPTTPVTTPTTTDDLDAASQNSKFQRDLVTLRTDFSNFTSNTVAEIQALTSQGSSLEETIASLKAEVEGFKQERQAGVSELQEHTTQKAHLGHCPHCPSVCVPVHSEMLLRVQQLVQDLKKLTCQVATLNNNASTEGTCCPVNWVEHQDSCYWFSHSGMSWAEAEKYCQLKNAHLVVINSREEQNFVQKYLGSAYTWMGLSDPEGAWKWVDGTDYATGFQNWKPGQPDDWQGHGLGGGEDCAHFHPDGRWNDDVCQRPYHWVCEAGLGQTSQESHHHHHH
- glycan array binding signal (z-score) [1]: -0.306
- glycan array binding signal (z-score) [2]: 2.81
- glycan array binding signal (z-score) [3]: -0.377
- glycan array binding signal (z-score) [4]: -0.246
- glycan array binding signal (z-score) [5]: -0.407
- glycan array binding signal (z-score) [6]: 2.85
- glycan array binding signal (z-score) [7]: -0.481
- glycan array binding signal (z-score) [8]: -0.495
- glycan array binding signal (z-score) [9]: 3.55
- glycan array binding signal (z-score) [10]: 2.83
- glycan array binding signal (z-score) [11]: 2.03
- glycan array binding signal (z-score) [12]: 1.93
- glycan array binding signal (z-score) [13]: 3.15
- glycan array binding signal (z-score) [14]: -0.501
- glycan array binding signal (z-score) [15]: -0.391
- glycan array binding signal (z-score) [16]: 2.9
- glycan array binding signal (z-score) [17]: -0.322
- glycan array binding signal (z-score) [18]: -0.483
- glycan array binding signal (z-score) [19]: -0.475
- glycan array binding signal (z-score) [20]: 0.077
- glycan array binding signal (z-score) [21]: -0.447
- glycan array binding signal (z-score) [22]: -0.517
- glycan array binding signal (z-score) [23]: -0.504
- glycan array binding signal (z-score) [24]: 1.87
- glycan array binding signal (z-score) [25]: -0.306
- glycan array binding signal (z-score) [26]: 2.37
- glycan array binding signal (z-score) [27]: 1.97
- glycan array binding signal (z-score) [28]: 2.84
- glycan array binding signal (z-score) [29]: 2.86
- glycan array binding signal (z-score) [30]: -0.502
- glycan array binding signal (z-score) [31]: -0.516
- glycan array binding signal (z-score) [32]: -0.508
- glycan array binding signal (z-score) [33]: -0.444
- glycan array binding signal (z-score) [34]: -0.439
- glycan array binding signal (z-score) [35]: -0.443
- glycan array binding signal (z-score) [36]: -0.485
- glycan array binding signal (z-score) [37]: -0.48
- glycan array binding signal (z-score) [38]: -0.335
- glycan array binding signal (z-score) [39]: -0.453
- glycan array binding signal (z-score) [40]: -0.339
- glycan array binding signal (z-score) [41]: -0.495
- glycan array binding signal (z-score) [42]: -0.518
- glycan array binding signal (z-score) [43]: -0.517
- glycan array binding signal (z-score) [44]: 2.91
- glycan array binding signal (z-score) [45]: 1.83
- glycan array binding signal (z-score) [46]: -0.471
- glycan array binding signal (z-score) [47]: -0.387
- glycan array binding signal (z-score) [48]: 3.87
- glycan array binding signal (z-score) [49]: 2.95
- glycan array binding signal (z-score) [50]: -0.392
- glycan array binding signal (z-score) [51]: 2.81
